This note sets out measurements from PubChem BioAssay (NCATS).

The test addresses Calcium and integrin-binding protein 1 (Homo sapiens) (UniProt Q99828). Description: Primary qHTS for Identification of Calcium Integrin Binding Protein 1 (CIB1) Competitor (AID 1508620). Also: top concentration of the series differs between compounds. In a few lines:
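Fluorescence polarization competition: GST-tagged CIB1 (1 uM final) preincubated with compound 15 min at room temperature, then FITC-labelled alphaIIb peptide (100 nM final) added. After 15 min at room temperature, polarization read at Ex 480/Em 540.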
In general terms: Quantitative high-throughput screening tests each substance at several concentrations.

Results filed as inconclusive are left out. A call without a number means that no potency is given here. Activity calls are given as the source filed them. Calls follow the shape of the dose curve; as a rule, active = well fitted inhibition curve with a large enough effect; inconclusive = small, poorly fitted or top-dose-only effect; inactive = flat fitted curve, though single readings scatter.

Chain of Calcium and integrin-binding protein 1 (Homo sapiens) (Q99828 whole entry, looked up): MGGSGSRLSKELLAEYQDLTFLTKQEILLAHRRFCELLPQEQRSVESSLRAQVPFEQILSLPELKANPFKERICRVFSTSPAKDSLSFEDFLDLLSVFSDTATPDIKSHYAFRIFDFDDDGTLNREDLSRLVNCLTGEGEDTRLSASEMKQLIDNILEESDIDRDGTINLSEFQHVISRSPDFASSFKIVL

Turning to `O=Cc1ccc(-c2ccc3ncnc(NCc4cccs4)c3c2)o1`, the Potency entry was “inactive”. Then `O=C(Nc1ccccc1)c1cccs1`, with “inactive”; and `O=C(COC(=O)CNC(=O)c1ccccc1)Nc1cc(C(F)(F)F)ccc1Cl`, with “inactive”; and `COc1ccc(C2Nc3ccccc3C(=O)N2Cc2ccccc2)cc1COc1c(C)cc(NC(C)=O)cc1C` (stereo not given), with “inactive”. With `Cc1noc(C)c1-c1ccc2ncnc(NCc3ccccc3F)c2c1`, the Potency result was “inactive”. In the case of `Cc1ccc(-c2ccc(=O)n(CC(=O)NCCCc3ccccc3)n2)cc1`, the Potency result is “inactive”. Then `CC(C)(C)OC(=O)N1CCN(c2ccc(NCc3cncc(-c4ccc(C#N)cc4)c3)cc2)CC1`, with “inactive”; and `Oc1c(C(Nc2ccccn2)c2ccccc2)cc(Cl)c2cccnc12` (stereo not given), with “inactive”.

Regarding `Cn1c2cc(B(O)O)sc2c2cnn(Cc3ccc(F)cc3F)c(=O)c21`, the Potency entry is “inactive”. For `O=C(Cc1ccc(Cl)c(Cl)c1)Nc1ccc(S(=O)(=O)Nc2cncnc2)cc1` the value was “inactive”; for `c1ccc(-c2nc(NCc3ccc(-c4cccnc4)cc3)c3ccccc3n2)cc1`, “inactive”; for `CCCCN(CCCNC(=S)NCCCc1cnc[nH]1)c1ccc(Br)cn1`, “inactive”.

For `Cc1cccc(-n2cnc3cc(C(=O)NC4CCCCC4)ccc32)c1`, the Potency result was “inactive”.

For the compound `COc1ccc(C2c3ccc4ccccc4c3Oc3ncn(CCN4CCOCC4)c(=N)c32)cc1OC` (stereo not given), the Potency entry was “inactive”. With `N#CN1CCC(NS(=O)(=O)c2ccc(C(F)(F)F)cc2)C1` (stereo not given), the Potency entry is “inactive”. For `NC(=O)c1c(-c2ccccc2)no[n+]1[O-]` the value was “inactive”; for `CN(C)c1cccc(-c2cnc(N3CCC(C(N)=O)CC3)s2)c1`, “inactive”; for `N#Cc1nc(Nc2cccc3ccccc23)nc(NC2CCCC2)n1`, “inactive”. Then `O=C(Cc1ccc(Cl)c(Cl)c1)Nc1ccc(S(=O)(=O)NCc2ccco2)cc1`, with “inactive”; and `c1cncc(-c2ccc(CNc3nc(C4CCCC4)nc4ccccc34)cc2)c1`, with “inactive”.

On to `O=c1c2ccccc2nc(-c2ccccc2O)n1Cc1ccccc1`, for which the Potency entry is “inactive”. For the compound `N#Cc1nc(Nc2cc(F)cc(F)c2)c2ncn(CCCO)c2n1`, the Potency entry is “inactive”. For `CC(=O)Nc1sc2c(c1-c1cnn(C(C)=O)c1)CCNC2` the value was “inactive”; for `Cc1cc2c(s1)c1cnn(Cc3cc(F)ccc3F)c(=O)c1n2C`, “inactive”; for `COc1ccc2c(c1)Oc1nc(-c3ccc(C)cc3)nc(SCC(=O)Nc3cccc(C(=O)O)c3)c1C2`, “inactive”.

For `CC(=O)Nc1ccc(NC(=O)c2cnn3c(C)cc(C)nc23)cc1`, the Potency entry was “inactive”. Then `CC(=O)Nc1ccc(OC2=NS(=O)(=O)c3ccccc32)cc1`, with “inactive”. For `COc1cccc(C2c3c(ncn(-c4ccc5c(c4)OCO5)c3=N)Oc3ccc4ccccc4c32)c1` (stereo not given) the value was “inactive”; for `Oc1cc(Nc2ccccc2)cc2cccnc12`, “inactive”; for `COc1cccc(C2c3c(ncn(-c4cccnc4)c3=N)Oc3ccc4ccccc4c32)c1` (stereo not given), “inactive”. With `Cn1cc2ccc(-c3ccc4ncnc(NCc5cccs5)c4c3)cc2n1`, the Potency result is “inactive”. Regarding `Oc1ccc(Nc2nc(-c3ccncc3)nc3ccccc23)cc1F`, the Potency result is “inactive”.

In the case of `Cc1cc(C)nc(NC(=S)N2CCN(c3ncccc3Cl)CC2)c1`, the Potency entry was “inactive”. For `NC(=O)C1CCN(c2nccc(-c3ccc4c(c3)OCCCO4)n2)CC1` the value was “inactive”; for `CCCN(Cc1cccs1)c1ncnc2ccc(-c3ccc4c(c3)OCO4)cc12`, “inactive”; for `O=S(=O)(c1c(F)cccc1F)C1CCN(S(=O)(=O)c2ccc3c(c2)OCCO3)CC1`, “inactive”. Then `COc1ccc(C2c3c(ncn(CCc4ccccc4)c3=N)Oc3ccc4ccccc4c32)cc1OC` (stereo not given), with “inactive”.

Regarding `O=C(O)c1ccc(-c2noc(-c3cccc(Cl)c3)n2)cc1`, the Potency entry was “inactive”. For `NC(=O)c1ccccc1C[C@H](C(=O)O)N1C(=O)c2ccc(C(=O)O)cc2C1=O` the value was “inactive”; for `Cc1ccc(OCCn2c(CCNC(=O)c3ccc(Br)o3)nc3ccccc32)cc1`, “inactive”. Consider `O=C(Nc1cncc(O)c1)c1cccs1`, for which the Potency entry is “inactive”. Then `COc1ccc(C2Nc3ccccc3C(=O)N2Cc2cccc(C(F)(F)F)c2)cc1COc1ccc(NC(C)=O)cc1` (stereo not given), with “inactive”; and `O=S(=O)(NC1CCN(S(=O)(=O)c2ccc3c(c2)OCCO3)CC1)c1c(F)cccc1F`, with “inactive”; and `NCCCNc1ncnc2ccc(-c3ccc4c(c3)OCO4)cc12`, with “inactive”. For `O=C(O)c1ccc(CSc2nnc(-c3cccc(S(=O)(=O)NC4CCCC4)c3)n2-c2ccc(F)cc2)cc1`, the Potency result is “inactive”. For `CCNC(=O)c1ccc(-c2ccc3ncnc(NCCc4cnc[nH]4)c3c2)o1` the value was “inactive”; for `Cc1cc(NS(=O)(=O)c2ccc(NC(=O)Cc3ccc(Cl)c(Cl)c3)cc2)on1`, “inactive”; for `O=S(=O)(Nc1nccs1)c1ccc(NCc2cccc(O)c2)cc1`, “inactive”. Then `O=S(=O)(c1ccc2c(c1)OCCO2)C1CCC(O)CC1` (stereo not given), with “inactive”; and `O=C(c1cc2sccc2n1Cc1ccccc1)N(CCc1ccc(O)c(O)c1)Cc1ccccc1`, with “inactive”; and `N#CN1CCC(NS(=O)(=O)c2ccc(F)cc2)C1` (stereo not given), with “inactive”. For the compound `O=C(O)c1ccc(CSc2nnc(-c3cccc([S+](=O)([O-])N4CCCC4)c3)n2-c2ccccc2)cc1`, the Potency result is “inactive”. As to `CN1CCN(c2cccc(Nc3nn4c(=O)c5ccc(F)cc5nc4s3)c2)CC1`, the Potency entry was “inactive”.

Turning to `O=C(O)c1c(-c2ccccc2)no[n+]1[O-]`, the Potency entry is “inactive”. With `COc1ccc(OC)c(C2=Nn3c(nnc3-c3ccccc3C)SC2)c1`, the Potency result was “inactive”. Then `COc1cc(NS(=O)(=O)c2ccc3ccccc3c2)c2ncccc2c1`, with “inactive”. Take `Cn1nnnc1Sc1ncnc2scc(-c3cccc(C#N)c3)c12`: the Potency entry was “inactive”.

As to `O=C(Nc1ccc(-c2cn[nH]c2)cc1)Nc1nnc(-c2ccncc2)s1`, the Potency result was “inactive”. Then `CC(C)(C)OC(=O)N1CCN(c2ccc(NCc3ccc(-c4ccc(C#N)cc4)o3)cn2)CC1`, with “inactive”; and `O=c1c2[nH]c3cc(Br)sc3c2cnn1Cc1ccccc1F`, with “inactive”.
